# According to PubChem BioAssay AID504766 (The Scripps Research Institute Molecular Screening Center, 2011):
# Among all 340,000 compounds or so, about 3,400 (1%) were called active. Shown is part of a subset that was picked to be rich in actives. A number with no mark means an inactive call.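 The calls were made as follows: active = inhibition above the mean over all tested compounds plus 3 SD (cut at about 4.2% in these data); inactive = the rest.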
# Biological target: Nuclear receptor subfamily 0 group B member 1 (Homo sapiens) (UniProt P51843)
# Experiment: relief of DAX1 transcriptional repression – cell-based, HEK293, Gal4-DAX1, luciferase luminescence, primary screen (AID 504766);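 also: 0% = DAX1-transfected cells with DMSO and 100% = empty-vector control cells with DMSO; inhibition shows as a rise in luminescence from relieved DAX1 repression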
# Conditions: HEK293 Gal4-DAX1 luciferase reporter, at 6.75 µM, active compounds read high
# Sequence of Nuclear receptor subfamily 0 group B member 1 (Homo sapiens) (P51843 207-470 limits assumed): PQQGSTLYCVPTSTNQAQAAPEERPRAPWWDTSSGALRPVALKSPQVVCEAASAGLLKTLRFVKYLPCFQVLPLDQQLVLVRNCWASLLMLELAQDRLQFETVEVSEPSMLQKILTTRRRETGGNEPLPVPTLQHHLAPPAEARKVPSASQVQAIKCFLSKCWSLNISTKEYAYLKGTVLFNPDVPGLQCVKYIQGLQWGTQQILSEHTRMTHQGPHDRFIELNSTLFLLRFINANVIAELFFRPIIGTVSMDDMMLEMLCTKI
row,SMILES,inhibition
1,CC(=O)Nc1ccc2c3c(ccc([N+](=O)[O-])c13)CC2,-0.19%
2,O=[N+]([O-])c1cc(Cl)cc(/C=N/NC(=S)Nc2cc(S(=O)(=O)N3CCOCC3)ccc2Cl)c1O,4.75% (active)
3,O=C(CCCN1C(=O)C(c2ccccc2)Oc2cccnc21)Nc1ccccc1Br (stereo unspecified),0.05%
4,CC(C)CCC(=O)Nc1cc(S(=O)(=O)N2CCOCC2)ccc1N1CCCC1,-0.01%
5,COc1ccc(-c2noc(CCCC(=O)NC3CCCC3)n2)cc1OC,0.14%
6,Cc1cc(Nc2ccc(Br)cc2)nc2ccccc12,5.55% (active)
7,CCOc1cc(/C=N/NC(=O)c2ccncc2)cc(Br)c1O,-0.05%
8,O=NN(CCCl)C(=O)NCCc1cccc[n+]1[O-],0.77%
9,c1ccc(-c2cc(-c3ccccc3)[nH]n2)cc1,5.19% (active)
10,O=C(Cc1ccc([N+](=O)[O-])cc1)NCCS(=O)(=O)N1CCN(c2ccccc2)CC1,-0.22%
11,Cc1cc(OCc2cc(C(=O)NCc3cc(C(C)C)no3)no2)cc(C)c1Cl,7.06% (active)
12,C[C@H]1CN([C@@H](C)CO)C(=O)CCCn2cc(nn2)CO[C@@H]1CN(C)S(=O)(=O)c1ccc(-c2ccccc2)cc1,0%
13,COc1ccc(N2CCN(C(=O)C3CCN(C(=O)c4ccccc4Cl)CC3)CC2)cc1,-0.89%
14,Cc1ccc(-c2csc(NC(=O)C3=COCCO3)n2)cc1C,-1.52%
15,CCN(CC)N=Nc1cccc(NC(C)=O)c1,8.01% (active)
16,COc1ccccc1-n1c(SCC(=O)Nc2ccc(Cl)cc2)nc(O)c(Cc2ccccc2)c1=O,1.11%
17,O=C(NCc1nnnn1-c1ccc(Cl)cc1)c1ccc([N+](=O)[O-])o1,0%
18,COCCCN1C(=O)C(CC(=O)NCc2cccs2)CC(C(=O)N2CCOCC2)=C1C (stereo unspecified),1.28%
19,O=C(CN1C(=O)NC2(CCCCCC2)C1=O)NC1CC1,-0.19%
20,Cn1c(CCN2CCN(c3ccccn3)CC2)nc2cc(NS(=O)(=O)c3ccc(F)cc3)ccc21,0.29%
21,COc1cccc(/C=C2\SC(=S)N(CCCC(=O)N3CCOCC3)C2=O)c1,-0.53%
22,O=C1CC(c2ccccc2)CC(O)=C1C=NCCN1CCOCC1 (stereo unspecified),-0.18%
23,CC1C(=O)N(Cc2cn(Cc3ccco3)nn2)CCS(=O)(=O)N1Cc1ccc(-c2cccc(CO)c2)cc1 (stereo unspecified),0.37%
24,C[C@H]1CN([C@@H](C)CO)C(=O)c2cc(-c3ccccc3F)cnc2O[C@H]1CN(C)C(=O)C1CCOCC1,1.09%
25,O=C(Nc1cccc(C(=O)O)c1)/C(=C\c1ccccc1)NC(=O)c1ccc(Br)o1,1.84%
26,Cc1cc2[nH]ncc2cc1NC(=S)NC(=O)c1ccccc1,5.71% (active)
